A selection: hits, their analogues and other compounds. The true share with any hit is near 28%.
CD11b adhes enh = CD11b/CD18-fibrinogen binding enhancement; P05107+P11215; K562 CD11b/CD18 adhesion to fibrinogen, ATPlite luminescence; activation, % at 10 µM; 93,000 compounds, 0.07% hits; AID 1499;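 active means 10 µM primary screen giving 50% or more activity, confirmed by 40% or more on retest at that dose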
CYP2C19 act = increases human CYP2C19 enzyme activity; P33261; recombinant CYP2C19, luciferin-H EGE luminescence; hits give high values; 0 = fully inhibited enzyme, 1 = untreated enzyme; activation factor at 5 µM; 96,000 tested, under 10 active; AID 1025;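 active means activation factor of at least 2 at 5 µM in the primary screen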
Target sequence (P33261 whole entry, looked up): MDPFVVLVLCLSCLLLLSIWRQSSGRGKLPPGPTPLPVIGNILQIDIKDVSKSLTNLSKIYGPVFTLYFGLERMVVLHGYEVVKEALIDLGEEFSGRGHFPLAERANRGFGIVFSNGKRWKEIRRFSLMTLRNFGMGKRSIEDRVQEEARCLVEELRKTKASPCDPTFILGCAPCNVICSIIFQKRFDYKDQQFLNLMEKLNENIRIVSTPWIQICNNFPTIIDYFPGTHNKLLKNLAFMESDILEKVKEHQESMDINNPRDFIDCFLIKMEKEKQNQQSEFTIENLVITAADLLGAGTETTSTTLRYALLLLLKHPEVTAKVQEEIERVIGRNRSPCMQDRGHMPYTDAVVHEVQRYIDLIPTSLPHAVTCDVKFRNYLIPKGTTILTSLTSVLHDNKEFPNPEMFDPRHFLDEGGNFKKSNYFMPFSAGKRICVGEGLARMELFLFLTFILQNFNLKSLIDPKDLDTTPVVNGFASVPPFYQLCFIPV
CYP2C9 act = activators of human CYP2C9. activation factor at 5 µM. recombinant CYP2C9, luciferin-H conversion, luminescence; hits give high values; factor 1 = untreated enzyme, 0 = blocked. P11712. 96,000 compounds, 1.4% hits;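 active means activation factor of 2 or more for CYP2C9 at a 5 µM dose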
CYP2C9 inh = human CYP2C9 inhibition | 96,000 compounds, 20% hits | inhibition, % at 5 µM | P11712 | CYP2C9 Supersomes, luciferin-H conversion, luminescence | AID 777;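 active means blocking of liver enzyme CYP2C9 beyond about 50% at 5 µM, limit read from the data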
CD11b adhes inh = inhibitors of human CD11b/CD18 binding to fibrinogen; P05107+P11215; K562 CD11b/CD18 adhesion to fibrinogen, ATPlite luminescence; Mn2+ added to activate the integrin; inhibition, % at 10 µM; 93,000 compounds, 0.54% hits;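 active means primary inhibition of 50% or more at 10 µM, then 40% or more on retest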
CYP2C19 inh = inhibitors of human CYP2C19; P33261; CYP2C19 Supersomes, luciferin-H EGE luminescence, 30 min; inhibition, % at 5 µM; 96,000 compounds, 21% hits;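 active means CYP2C19 inhibition above a set limit at 5 µM in the primary screen, cut at about 50% in these data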
A number is an active result; . = inactive; / = not tested or not shown.

SMILES	CD11b adhes enh	CYP2C19 act	CYP2C9 act	CYP2C9 inh	CD11b adhes inh	CYP2C19 inh
COc1cc(NC(=O)c2ccco2)c(OC)cc1NC(=O)CCC(=O)Nc1cc(C)cc(C)c1	.	.	.	66	.	.
CCOC(=O)c1ccc(S(=O)(=O)N2CCN(CC(=O)NC(=O)NC(C)(C)C)CC2)cc1	.	.	.	72.4	.	.
O=C(COC(=O)C1c2ccccc2Oc2ccccc21)NC1CCS(=O)(=O)C1 (centres undefined)	/	.	.	.	/	.
CCOc1ccc(C(=O)N/N=C(\c2ccccc2)c2ccccn2)cc1	.	.	.	.	.	.
CCOC(=O)C1=C(C)OC(N)=C(C#N)C1c1ccc(OC)c(C)c1OC (centres undefined)	.	.	.	55	.	73
COc1ccc(OC)c(NC(=O)CSc2nnc(N)s2)c1	.	.	.	.	.	50.3
CCc1ccc(N2CC(C(=O)Nc3ccc(C)c(S(=O)(=O)N4CCOCC4)c3)CC2=O)cc1 (centres undefined)	.	.	.	99.9	.	89.8
CCN(C(=O)c1sc(N)c(C#N)c1C)C1CCCCC1	.	.	.	.	.	59
O=C(CSc1ccc2c(c1)OCCO2)NCCc1ccc(Cl)cc1Cl	.	/	/	/	.	/
O=C(c1ccco1)N1CCN(C(c2ccccc2Cl)c2nnnn2CC2CCCO2)CC1 (centres undefined)	.	.	.	.	.	.
CSc1ccc(CNc2ccccc2)cc1	/	.	.	.	/	92
CCC1CCCCN1C(=S)NCc1ccccc1 (centres undefined)	.	/	/	/	.	/
Clc1cccc(CSc2nc3ccncc3[nH]2)c1	.	.	.	76.4	.	100.1
CCOC(=O)C1=C(CSc2nncn2C)NC(=O)NC1c1cc(OCC)ccc1OCC (centres undefined)	.	.	.	.	.	.
CCOC(=O)CN(C(=O)CCC(=O)Nc1cc(C)on1)C(C(=O)NC1CCCC1)c1cccnc1 (centres undefined)	/	.	.	.	/	.
COc1cc(S(=O)(=O)N(Cc2cccs2)CC2CCCO2)ccc1-n1cnnn1 (centres undefined)	.	.	.	.	.	.
O=S(=O)(c1ccccc1)N1CCN(Cc2ccccc2C(F)(F)F)CC1	.	.	.	83	.	94
CC(C)(C)c1ccc(/C=N/NC(=O)Cc2c[nH]c3ccccc23)cc1	.	.	.	74.0	.	.
COC(=O)c1cc2c(-c3ccccc3)c(C)c3ccccn3c-2c1C(=O)OC	.	.	.	88	.	67
O=C(CSc1ncnc2c1oc1ccccc12)OCc1ccccc1	.	.	.	.	.	.
COC(=O)c1ccc(=O)n(Cc2ccc3c(c2)OCO3)c1	.	.	.	.	.	98
COCCNc1cc(C)nc2c3c(C)cc(C)nc3nn12	.	.	.	.	.	.
Fc1ccc(-c2nnc(CN3CCC(c4nc5ccccc5s4)CC3)o2)cc1	.	.	.	.	.	.
Cc1cc(C)nc(N2CCN(c3nnnn3-c3ccccc3)CC2)n1	.	.	.	85	.	.
O=C(CSc1nnc(-c2ccc3c(c2)OCO3)n1-c1ccccc1)c1ccccc1	.	/	/	/	.	/
SMILES	CD11b adhes enh	CYP2C19 act	CYP2C9 act	CYP2C9 inh	CD11b adhes inh	CYP2C19 inh
CCOC(=O)N1CCC(NC(=O)CCc2c(C)nc3c(c(C)nn3C(C)(C)C)c2C)CC1	.	.	.	82	.	64
CCn1nc(C(=O)OCC(=O)c2cc(C)n(Cc3cccs3)c2C)c2ccccc2c1=O	.	.	.	.	.	79.9
CC/C(=N\NC(=O)c1ccc(-c2ccccc2)cc1)C12CC3CC(CC(C3)C1)C2	.	.	.	.	.	67
CCN1C(=O)c2cccc3c(S(=O)(=O)Nc4ccccc4OC)ccc1c23	.	.	.	99	.	61
Cc1c(C(=O)NCc2ccccn2)oc2ccccc12	.	.	.	.	.	.
CCOCCOCN(C#N)c1nc(OC)nc(N(C)C)n1	.	.	.	.	.	64
COc1ccc(NC(=O)CCN2CCN(S(=O)(=O)c3ccc(Cl)cc3)CC2)cc1	.	.	.	75.1	.	70.7
N#Cc1c(Cl)c(Cl)c2nnc(-c3ccc(Br)cc3)n2c1Cl	.	.	.	94	.	.
COc1ccccc1OCc1ccc(C(=O)NC(C)(C)C)o1	.	.	.	.	.	.
CCOC1(OCC)N=C(N)C2(C#N)C(c3cccc(C)c3)C12C#N (centres undefined)	/	.	.	.	/	.
COC(=O)NCc1cccc(CNC(=O)OC)c1	.	.	.	.	.	.
CCC(=O)Nc1nnc(CSCc2ccc(F)cc2)s1	.	.	.	.	.	.
CCOC(=O)N1CCC(Nc2c(NCCN3CCN(c4ccccc4F)CC3)c(=O)c2=O)CC1	.	.	.	.	.	.
CC(=O)NN1C(=O)/C(=C\c2ccc(C)cc2)SC1=S	/	.	.	.	/	52.3
COc1cc(OC)cc(-c2nc3ccccc3s2)c1	/	.	.	.	/	.
CC(C)OC(=O)CC12CN(C)CC(CC(=O)OC(C)C)(CN(C)C1)C2=O	/	.	.	.	/	.
O=C(NCCO)c1cccc(S(=O)(=O)N2CCCCC2)c1	.	.	.	.	.	.
CCN1CCN(C(c2ccc(OC)cc2)C(O)C(=O)c2c[nH]c3ccccc23)CC1 (centres undefined)	.	.	.	.	.	.
Cc1ccc(NC(=O)N/C=C/c2ccco2)cc1	.	.	.	.	.	.
CCOC(=O)COc1ccc(S(=O)(=O)Nc2cccc(SC)c2)cc1	.	.	.	78	.	88
CCn1nnnc1-c1ccc(OC)c(S(=O)(=O)NCCc2ccccc2)c1	.	.	.	68	.	89
COc1ccccc1NC(=O)Cn1ncc2c1-c1ccccc1OC2	.	.	.	.	.	.
CC1CCCC(NC(=O)Cn2cc3c(n2)CCCCC3)C1C (centres undefined)	.	.	.	.	.	.
COc1ccccc1C/C(N)=N/OC(=O)c1cccc([N+](=O)[O-])c1	.	.	2.4	.	.	.
Cc1ccc(OC(C)C(=O)N2CCc3ccccc32)cc1 (centres undefined)	.	.	.	.	.	.
SMILES	CD11b adhes enh	CYP2C19 act	CYP2C9 act	CYP2C9 inh	CD11b adhes inh	CYP2C19 inh
CCCCCCc1cc2cc(-c3nnc(-c4ccccc4OC)o3)c(=O)oc2cc1O	.	.	.	97	.	.
CCOC(=O)C1(C(F)(F)F)N=C(c2cccnc2)OC(N2CCOCC2)=N1 (centres undefined)	.	.	.	.	.	.
O=C(Nc1nc(-c2ccc(Cl)s2)cs1)c1ccncc1	.	.	.	.	.	50.9
Clc1ccc(CNCCC2=CCCCC2)cc1	.	.	.	.	.	100
NS(=O)(=O)c1ccc(NC(=O)C2CCCO2)cc1 (centres undefined)	.	.	.	.	.	.
Cc1occc1C(=O)NCCc1ccc(Cl)cc1	.	.	.	.	.	57.2
COc1ccc(-c2ccc(-c3noc(-c4cccs4)n3)c(OC)n2)cc1	.	.	.	59.6	.	.
O=c1c2ccccc2nnn1CSc1nnc(-c2cccc(S(=O)(=O)N3CCCCC3)c2)o1	/	.	.	81	/	75

Screening data deposited in PubChem by Sanford-Burnham Center for Chemical Genomics.
